From PubChem BioAssay (NCATS)
Several values for one entry are separate records, joined by “and”; a condition that tells them apart may be missing. Equal entries are not always repeated. Records with an inconclusive call do not appear. Activity calls are given as the source filed them. Calls come from the whole dose curve; as a rule, active = well fitted inhibition curve with a large enough effect; inconclusive = small, poorly fitted or top-dose-only effect; inactive = flat fitted curve, though single readings scatter.

Columns and labels:
KB-3-1 = assay: Cytotoxic Profiling of Annotated Libraries Using Quantitative High-Throughput Screening (AID 1296008); details: Five cell lines viability, CellTiter-Glo ATP luminescence, 48-72 h; max response: hits give low values; note: potency is the fitted concentration of half-maximal effect; for max response: % is set by controls: 0 for no effect and ±100 for the full control effect
In short: (§1)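 Cytotoxicity was measured as CellTiter-Glo ATP luminescence, read after 10 min at room temperature. Compound treatment of the cells lasted 48 or 72 hr at 37 degrees Celsius in a qHTS format.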

CRL-7250 [1] = assay: as above; details: Five cell lines viability, CellTiter-Glo ATP luminescence, 48-72 h; max response: hits give low values
In short: as §1

HEK293 = assay: as above; details: Five cell lines viability, CellTiter-Glo ATP luminescence, 48-72 h; max response: hits give low values
In short: as §1

HaCat = assay: as above; details: Five cell lines viability, CellTiter-Glo ATP luminescence, 48-72 h; max response: hits give low values
In short: as §1

NIH3T3 = assay: as above; details: Five cell lines viability, CellTiter-Glo ATP luminescence, 48-72 h; max response: hits give low values
In short: as §1

CRL-7250 [2] = assay: qHTS assay to identify novel small-molecules to repurpose for Merkel cell carcinoma treatment (AID 1296009); details: MCC and control cell lines, CellTiter-Glo viability, 72 h; at 44.8 µM (top of the series) unless noted
In short: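 After compound transfer in DMSO, plates were kept 72 hr at 37 degree celsius. Luminescent ATP signal from CellTiter-Glo served as viability measure, normalized against DMSO and no-cell controls.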
Note: nearly all actives have a fitted effect of over 60% in size.

C[C@]12CC[C@H](OS(=O)(=O)O)CC1=CC[C@@H]1[C@@H]2CC[C@]2(C)C(=O)CC[C@@H]12
inactive: max response (KB-3-1) 5.94%

COc1cc(CCNCc2ccccc2O)c(OC)cc1C#N
inactive: outcome (CRL-7250 [1]) | max response (HEK293) 2.88% | outcome (HaCat) | max response (NIH3T3) 4.5% | outcome (CRL-7250 [2])

COc1cc(C)[nH]c(=O)c1CNC(=O)c1c(C)n([C@H](C)C2CCOCC2)c2ccccc12
inactive: outcome (CRL-7250 [1]) | outcome (HEK293) | max response (HaCat) 4.27% | outcome (KB-3-1) | outcome (NIH3T3) | outcome (CRL-7250 [2])

CN1[C@@H]2CC[C@H]1CC(OC(=O)C1C=Nc3ccccc31)C2 (some centres not stated)
inactive: max response (CRL-7250 [1]) 0.829% | max response (HEK293) -5.26% | max response (HaCat) 2.07% | outcome (NIH3T3)

C/C=C(\C)C(=O)OC1CC2C(CC=C3CC(OC4CC(OC)C(OC5CC(OC)C(OC6OC(C)C(OC7OC(CO)C(O)C(O)C7O)C(OC)C6O)C(C)O5)C(C)O4)CCC32C)C2(O)CCC(C(C)=O)C12C (configuration not stated)
inactive: outcome (CRL-7250 [1]) | max response (HEK293) -9.26% | outcome (HaCat) | outcome (KB-3-1) | max response (NIH3T3) -0.91% | outcome (CRL-7250 [2]) inactive [at 9.27 µM]

COC(=O)C1(C)CCC(O)C2(C)c3c(O)cc(C(C)C)cc3C(O)C(OC(C)=O)C12 (configuration not stated)
inactive: outcome (CRL-7250 [1]) | outcome (HEK293) | max response (HaCat) -12.7% | max response (NIH3T3) 0.503% | outcome (CRL-7250 [2]) inactive [at 17.4 µM]

COC1CC(O[C@H]2CC[C@]3(C=O)C4CC[C@]5(C)[C@@H](C6=CC(=O)OC6)CC[C@]5(O)[C@@H]4CC[C@]3(O)C2)OC(C)C1O[C@@H]1O[C@H](CO)[C@@H](O)[C@H](O)[C@H]1O (some centres not stated)
active: Potency (CRL-7250 [1]) 96.8 nM | Potency (HEK293) 153 nM | Potency (HaCat) 1530 nM
inactive: outcome (NIH3T3)

CCN1C[C@]2(COC)[C@H](O)C[C@H](OC)[C@@]34[C@@H]5C[C@@]6(O)[C@H](OC(=O)c7ccccc7)[C@@H]5[C@@](OC(C)=O)([C@@H]([C@H](OC)[C@H]23)[C@@H]14)[C@@H](O)[C@@H]6OC
inactive: max response (KB-3-1) 2.56%

CC(C)(O)[C@H]1O[C@H]2CC[C@@]3(C)[C@@](O)(CC[C@H]4Cc5c([nH]c6ccccc56)[C@@]43C)C2=CC1=O
inactive: max response (CRL-7250 [1]) -14.1% | max response (HEK293) 2.88% | max response (HaCat) 0.588% | outcome (NIH3T3)

C#CCN1CC(=O)N(COC(=O)C2C(C=C(C)C)C2(C)C)C1=O (configuration not stated)
inactive: max response (KB-3-1) -3.38%

CC(C)[C@@H](CN1CC[C@@](C)(c2cccc(O)c2)[C@@H](C)C1)NC(=O)[C@H]1Cc2ccc(O)cc2CN1
inactive: outcome (CRL-7250 [1]) | max response (HEK293) -18.6% | outcome (HaCat) | max response (KB-3-1) 4.16% | outcome (NIH3T3) | outcome (CRL-7250 [2])

C[N+]1([O-])[C@@H]2CC(OC(=O)[C@H](CO)c3ccccc3)C[C@H]1[C@@H]1O[C@@H]12 (some centres not stated)
inactive: max response (KB-3-1) -17% and 5.47%

C[C@@H]([C@H](O)c1ccccc1)N(C)C
inactive: max response (KB-3-1) 3.96%

Clc1ccc(C(Cn2ccnc2)OCc2csc3c(Cl)cccc23)c(Cl)c1 (configuration not stated)
inactive: max response (KB-3-1) -3.27%

COC1=CC(=O)O[C@@H](CCc2ccccc2)C1
inactive: outcome (CRL-7250 [1]) | max response (HEK293) 0.422% | max response (HaCat) 3.86% | outcome (KB-3-1) | outcome (NIH3T3) | outcome (CRL-7250 [2])

COC(=O)[C@@]12C(=O)C(C)C(=O)[C@]1(C)C(C)=C[C@H]1[C@]3(C=O)CC[C@H](OC(C)=O)C(C)(C)[C@H]3CC[C@@]12C (some centres not stated)
inactive: outcome (CRL-7250 [1]) | outcome (HEK293) | outcome (HaCat) | max response (NIH3T3) 3.28% | outcome (CRL-7250 [2]) inactive [at 17.4 µM]

C[C@@H](CO)NC(=O)[C@@H]1C=C2c3cccc4[nH]cc(c34)C[C@H]2N(C)C1
inactive: max response (KB-3-1) 1.7%

COC1CC(=O)C23C(=O)NC(CC(C)C)C2C(C)=C(C)C(OO)C3/C=C(\C)CCC(O)C1O (configuration not stated)
inactive: outcome (CRL-7250 [1]) | max response (HEK293) 3.17% | outcome (HaCat) | outcome (KB-3-1) | outcome (NIH3T3) | outcome (CRL-7250 [2]) inactive [at 17.4 µM]

C[C@]12CCC(=O)C=C1C=C[C@@H]1[C@@H]2CC[C@@]2(C)[C@H]1CC[C@@]2(O)CCC(=O)O
inactive: max response (KB-3-1) 17.7%

C[C@@]1(C(=O)O)CC[C@]2(C)CC[C@]3(C)C4=CC(=O)c5cc(O)c(O)cc5[C@]4(C)CC[C@@]3(C)[C@@H]2C1
inactive: outcome (CRL-7250 [1]) | max response (HEK293) -9.77% | outcome (HaCat) | outcome (NIH3T3) | outcome (CRL-7250 [2]) inactive [at 17.4 µM]

C[C@]12C[C@H]3S[C@H]3C[C@@H]1CC[C@@H]1[C@@H]2CC[C@]2(C)[C@@H](O)CC[C@@H]12
inactive: max response (KB-3-1) 5.47%

COC(=O)[C@@H]1[C@H]2CC[C@@H](C[C@H]1OC(=O)c1ccccc1)N2C
inactive: max response (KB-3-1) 0.336%
